# Results: the supplement of paper PMC7726561
# The full ranking holds about 1,100 sequences; the median of “thermal melting temperature (Tm) of peptide-HLA complex” is about 58, and the lowest 2% start at about 42. Only a selection was taken, and the lowest values are over-represented in it overall.
# Target: HLA-A*02:01
# Test: thermal melting temperature (Tm) of peptide-HLA complex; higher = more thermostable pHLA complex
# Details: C1R-A*02:01
# 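Further: lysates heated 10 min at 37–73 °C, complexes pulled down with pan-HLA I antibody, peptide signal by DIA-MS relative to 37 °C, Tm where half the complex is unfolded.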
row,Sequence,thermal melting temperature [°C]
1,LADETLLKV,55.2
2,SLAQYLINA,56.7
3,YLTAFTKNL,60.8
4,FLMKNSDLYGA,58.4
5,RLAEVGQYEQV,56.3
6,KMDEVLYSI,59
7,ILTEAIKAA,59.3
8,KLDFANNVQL,50.3
9,ALAPAPPQV,62.1
10,VLADQEVRL,58.4
11,QLYNQIIKL,56.1
12,FLSSVIQNL,58.3
13,ALADFAELLRA,62
14,VILESDPQQVV,40.1
15,YLKDLIEEV,62.8
16,FLMDFIHQV,62.2
17,ILDAGGHNVTI,54.5
18,SLLPEGPPAI,57.8

row,Sequence,thermal melting temperature [°C]
1,AALEEADKMFL,53.3
2,ALFPAPLAQI,62.7
3,NLLEIAPHL,52.1
4,VLHELTFQA,60.4
5,GLNEEIARV,64
6,LLQEVEHQL,57.8
7,SVAEGRALMSV,56.8
8,KIIEYSVYL,59.5
9,FLDHIIASV,61.4
10,FLPQGFPDSV,45.8
11,ILDQKINEV,60
12,ALLDRIVSV,64.2
13,AQFEHTILL,58.1
14,RLLDGAFKL,49.9
15,FLSELTQQL,59.5
16,RLMNDMTAV,58.9
17,YLHDQNPDAAL,59
18,HIADVSHFI,55.3
